{"source": "PubChem BioAssay AID624246", "about": "(National Center for Advancing Translational Sciences (NCATS), 2012)", "note": "Screen size: about 370,000 compounds; about 100 (0.027%) were called active. For the sample, actives were picked, then their nearest neighbours and some compounds at random. Values without a mark were called inactive. The call rests on the fitted dose curve; in most records, active means well fitted inhibition curve with a large enough effect in the polarisation, with a control signal flat; inconclusive means small, poorly fitted or top-dose-only effect, or effect the other way, or a change in a side signal; inactive means no such curve, though single readings can be large or run the other way; the % refers to the polarisation. Potency means the concentration at half of the fitted maximal effect."}
{"biological_target": "Transcriptional regulator ERG (Homo sapiens) (UniProt P11308)", "sequence (P11308 whole entry, looked up, the tested form may be a part)": "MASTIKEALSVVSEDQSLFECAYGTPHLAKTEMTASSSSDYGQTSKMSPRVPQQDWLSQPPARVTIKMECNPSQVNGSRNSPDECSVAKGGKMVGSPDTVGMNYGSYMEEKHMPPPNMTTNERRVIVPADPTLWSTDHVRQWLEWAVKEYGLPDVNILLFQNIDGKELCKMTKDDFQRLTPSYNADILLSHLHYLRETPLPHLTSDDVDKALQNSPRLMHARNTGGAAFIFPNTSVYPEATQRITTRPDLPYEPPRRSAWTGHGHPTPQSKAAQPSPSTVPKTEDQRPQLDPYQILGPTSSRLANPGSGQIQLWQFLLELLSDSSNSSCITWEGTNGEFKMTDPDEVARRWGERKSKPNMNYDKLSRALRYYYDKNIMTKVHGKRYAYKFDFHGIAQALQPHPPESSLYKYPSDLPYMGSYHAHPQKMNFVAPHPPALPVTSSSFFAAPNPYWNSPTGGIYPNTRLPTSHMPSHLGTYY", "test": "qHTS for Small Molecule Inhibitors of the ERG Ets/DNA interaction; on FP activity, negative = inhibition: % of control where 0% means no effect", "details": "fluorescence polarization, His-ERG Ets domain / labelled DNA; series mostly up to 76.9 µM; FP activity, negative = inhibition: at the top concentration", "text": "The Ets family of proteins is a family of ~30 conserved transcription factors defined by the presence of an ~85 amino acid domain referred to as the Ets domain, which mediates sequence-specific DNA binding to a core DNA element GGAA/T.The Ets family member ERG has been linked to several neoplasms. […] More extensive studies of the effects of over-expression of ERG in prostate cells have recently been carried out and have shown that over-expression of ERG results in increased invasion. […] We will carry out a high throughout screen to identify inhibitors of the interaction between ERG and DNA using a fluorescence polarization (FP) assay with a His-tagged ERG Ets domain and fluorescently-labeled DNA probes to develop small molecule inhibitors of this interaction as probes to test this hypothesis and lay the groundwork for the development of targeted therapies against ERG. NIH Molecular Libraries Probe Production Network [MLPCN] NIH Chemical Genomics Center [NCGC] Grant: NS066464 PI Name: John Bushweller, University of Virgina\n1.5 ul of protein solution (1 uM ERG domain in 300mM KCl, 50mM Tris-HCl, 1mM EDTA, 1mM DTT, pH 7.5); 20 nl Control plate and compound library plate; 1.5 ul mixture of 5 nM Fluorescein-DNA and 100nM Texas-615-DNA solution in same buffer as above solution; measure fluorescence polarization sequentially for fluorescein (Excitation = 480 nm, Emission = 535s, 535p nm) and Texas red (Excitation = 555 nm, Emission = 632s, 632p nm).", "units": {"FP activity, negative = inhibition": "%"}}
{"compound": "Cc1ccccc1OCCSc1nc2ccc(NC(=O)c3ccco3)cc2s1", "FP activity, negative = inhibition": -2.16}
{"compound": "COc1ccccc1NC(=O)C1=C(C)Nc2nc(SCC(=O)c3ccc(C)cc3)nn2C1c1ccccc1C", "note": "(configuration not stated)", "FP activity, negative = inhibition": -8.08}
{"compound": "CCC(=O)N1CCc2cc(Br)cc(S(=O)(=O)Nc3ccc(C)cc3C)c21", "FP activity, negative = inhibition": 0.336}
{"compound": "CCOc1ccc(NC(=O)c2c(NCc3cccc(OC)c3OC)sc3c2CCC3)cc1", "FP activity, negative = inhibition": -10.3}
{"compound": "Cc1ccccc1-c1nc(CS(=O)(=O)CC(=O)Nc2cc(Cl)cc(Cl)c2)c(C)o1", "FP activity, negative = inhibition": 1.85}
{"compound": "O=C(NCc1ccc2c(c1)CCN2C(=O)c1ccccc1)Nc1cc(F)ccc1F", "FP activity, negative = inhibition": -0.322}
{"compound": "Cc1cccc(N2CCN(C(=O)c3cnc(N4CCCC4)nc3C)CC2)c1C", "FP activity, negative = inhibition": -2.02}
{"compound": "CN(C(=O)c1ccc2c(c1)N(Cc1cccc(Cl)c1)C(=O)c1ccccc1S2=O)C1CCCCC1", "note": "(configuration not stated)", "FP activity, negative = inhibition": -4.59}
{"compound": "Cc1ccc(C)c(Nc2nnc(-c3ccc(C)c(S(=O)(=O)N4CCCCC4)c3)c3ccccc23)c1", "FP activity, negative = inhibition": 0.916}
{"compound": "CCOC(=O)c1ccc(NC(=O)C2CC(=O)N(c3ccc(C(C)C)cc3)C2)cc1", "note": "(configuration not stated)", "FP activity, negative = inhibition": -0.232}
{"compound": "Cc1ccc(NC(=O)CSc2nc3c(c(=O)[nH]2)CN(Cc2ccc4c(c2)OCO4)CC3)cc1C", "FP activity, negative = inhibition": -1.58}
{"compound": "CC(=O)Nc1ccc(NC(=O)c2cc3sccc3n2Cc2ccc(F)cc2)cc1", "FP activity, negative = inhibition": 2.87}
{"compound": "CCc1cccc(C)c1NS(=O)(=O)c1ccc(-c2cc(C)no2)s1", "FP activity, negative = inhibition": -4.44}
{"compound": "Cc1cc(C(=O)COC(=O)CNC(=O)c2ccc(F)cc2)c(C)n1Cc1ccco1", "FP activity, negative = inhibition": -5.22}
{"compound": "CCOC(=O)c1ccc2c(c1)N(Cc1cccc(OC)c1)C(=O)c1ccccc1S2(=O)=O", "FP activity, negative = inhibition": -4.86}
{"compound": "COc1cc(NC(=O)Cn2c(=O)n(Cc3ccco3)c(=O)c3oc4ccccc4c32)cc(OC)c1", "FP activity, negative = inhibition": 7.39}
{"compound": "CCOc1ccc(-c2cc3nc(C4CCN(C(=O)OC(C)(C)C)CC4)c(C(=O)Nc4ccc(C(=O)OC)cc4)cn3n2)cc1", "FP activity, negative = inhibition": 5.08}
{"compound": "COc1cc(C(=O)Nc2ccc(OCc3cc(=O)n4ccc(C)cc4n3)cc2)cc(OC)c1OC", "FP activity, negative = inhibition": 3.21}
{"compound": "Cc1oc(-c2ccccc2F)nc1CN1CCC(C(=O)NCCc2ccc(Cl)cc2)CC1", "FP activity, negative = inhibition": -1.13}
{"compound": "O=C1N(Cc2ccccc2)c2ccc(Cl)cc2C1(O)c1c[nH]c2ccccc12", "note": "(configuration not stated)", "FP activity, negative = inhibition": 0.882}
{"compound": "O=C(CSc1oc(-c2ccco2)nc1S(=O)(=O)c1ccccc1)c1ccc(Cl)cc1", "FP activity, negative = inhibition": -11.3}
{"compound": "C/C(=N/NC(=O)CCc1ccccc1)c1ccco1", "Potency": "28.2 µM (active)"}
{"compound": "O=C(CSc1nc(Nc2ccc(F)c(F)c2)c2ccccc2n1)c1ccc(Cl)cc1", "FP activity, negative = inhibition": 3.88}
{"compound": "Cc1ccc(C)c(CNC(=O)c2cc3ccccn3n2)c1", "FP activity, negative = inhibition": -10.3}
{"compound": "CC(C)(C)c1ccc(C(=O)Nc2ccc3c(c2)CCCN3C(=O)c2cccs2)cc1", "FP activity, negative = inhibition": -9.6}
{"compound": "COCCn1c(C)cc(C(=O)COC(=O)CNC(=O)c2ccco2)c1C", "Potency": "7.94 µM (active)"}
{"compound": "COc1cccc(-c2nnc(SCC(=O)N3CCC(C)CC3)o2)c1", "FP activity, negative = inhibition": 1.34}
{"compound": "O=C(CCc1ccccc1)NCc1ccc2c(c1)CCN2C(=O)c1ccccc1", "FP activity, negative = inhibition": -1.84}
{"compound": "CCOC(=O)c1cccc(NC(=O)C(Cc2ccccc2)NS(=O)(=O)c2cccc3nsnc23)c1", "note": "(configuration not stated)", "FP activity, negative = inhibition": -2.33}
{"compound": "Cc1cccc(C(=O)Nc2ccc(S(=O)(=O)N3CCCCC3c3cccnc3)cc2)c1", "note": "(configuration not stated)", "FP activity, negative = inhibition": 3.94}
{"compound": "O=C(NCCc1ccc(Cl)cc1)c1ccc2nc(CCc3ccccc3)oc2c1", "FP activity, negative = inhibition": -3.36}
{"compound": "CCOc1cccc(CC(=O)N2CCc3c([nH]c4ccccc34)C2c2ccc(F)cc2)c1OCC", "note": "(configuration not stated)", "FP activity, negative = inhibition": 1.73}
{"compound": "Cc1ccc(S(=O)(=O)NCc2nc3nc(C)cc(C)n3n2)cc1", "FP activity, negative = inhibition": -0.121}
{"compound": "COc1ccc(Cn2ccc3nc(C)c(C(=O)Nc4ccc(C)c(F)c4)cc3c2=O)cc1", "FP activity, negative = inhibition": -3.4}
{"compound": "Cc1cc(C)cc(NC(=O)CSc2oc(-c3ccccc3)nc2S(=O)(=O)c2ccc(Cl)cc2)c1", "FP activity, negative = inhibition": 0.322}
{"compound": "CSc1ncc(Cl)c(C(=O)Nc2ccc(S(=O)(=O)N3CCCC(C)C3)cc2)n1", "note": "(configuration not stated)", "FP activity, negative = inhibition": 0.507}
{"compound": "CCc1ccc(S(=O)(=O)c2nnn3c2nc(N2CCN(CC)CC2)c2sccc23)cc1", "FP activity, negative = inhibition": 6.31}
{"compound": "Cc1cc(C)cc(OCC(=O)Nc2cc(NC(=O)COc3cc(C)cc(C)c3)cc(C(=O)O)c2)c1", "FP activity, negative = inhibition": 1.28}
{"compound": "CCc1cc2c(cc(C(=O)OC)n2Cc2nc(-c3ccc(C)cc3)oc2C)s1", "FP activity, negative = inhibition": 2.28}
{"compound": "CCc1nc(-c2cc(S(=O)(=O)N3CCN(c4ccc(OC)cc4)CC3)ccc2OC)no1", "FP activity, negative = inhibition": -3.39}
{"compound": "Cc1c(NC(=O)Nc2ccc(F)c(Cl)c2)c(=O)n(-c2ccccc2)n1C", "FP activity, negative = inhibition": -5.55}
{"compound": "CCC1(C)CC(=O)c2c(ccc3oc(C(=O)Nc4ccc(C(C)=O)cc4)c(C)c23)O1", "note": "(configuration not stated)", "FP activity, negative = inhibition": -5.73}
{"compound": "COc1cccc2cc(/C(C)=N/NC(=O)c3ccco3)oc12", "FP activity, negative = inhibition": -10.8}
{"compound": "Cc1ccc(-c2cc(C(F)(F)F)c(C#N)c(SCC(=O)Nc3ccccc3)n2)cc1", "FP activity, negative = inhibition": -0.0269}
{"compound": "COc1ccccc1CN1CCC(CNC(=O)c2cnn(-c3ccccc3Cl)c2C2CCN(C(=O)OC(C)(C)C)CC2)CC1", "FP activity, negative = inhibition": 2.12}
{"compound": "CCc1ccccc1NC(=O)c1sc2nc3c(cc2c1N)CN(Cc1ccccc1)CC3", "FP activity, negative = inhibition": 2.85}
{"compound": "COc1cccc(Cn2c(CNS(=O)(=O)c3ccc(Cl)s3)nc3cccnc32)c1", "FP activity, negative = inhibition": -3.77}
{"compound": "COc1ccc(N2CCN(c3nc(-c4ccccc4F)nc4ccccc34)CC2)cc1", "FP activity, negative = inhibition": -3}
{"compound": "O=C(Nc1ccc2nc(SCCOc3ccccc3Cl)sc2c1)c1ccco1", "FP activity, negative = inhibition": -0.316}
{"compound": "Fc1cccc(-n2ncc3c2ncn2nc(-c4ccccc4Cl)nc32)c1", "FP activity, negative = inhibition": -9.93}
{"compound": "Cc1ccc(-c2nnc(Nc3ccc(OCC(N)=O)cc3)c3ccccc23)cc1S(=O)(=O)NCC1CCCO1", "note": "(configuration not stated)", "FP activity, negative = inhibition": 7.84}
{"compound": "CCc1ccc(CNC(=O)c2ccc(CS(=O)c3ccc(Br)cc3)o2)cc1", "note": "(configuration not stated)", "FP activity, negative = inhibition": -7.46}
